Data reported in the supplement of paper PMC9262897, “Low-cost anti-mycobacterial drug discovery using engineered E. coli” (Nature Communications, 2022).
Structures can show the parent of a compound that is named as a salt. ± gives the standard deviation of the averaged measurements.

Tests used:
Assay in all cases: growth (OD600 after 10 h); higher = more growth (less inhibition)
[1] = tested on: E. coli TESEC Alr+ wild-type control; details: compound 0.1 mM; raw OD600 reference: median of DMSO wells 0.241, cell-free background 0.041
Description: (§1)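 TESEC Mtb Alr E. coli, or the Alr+ wild-type control, in 384-well plates with Prestwick library compounds at 0.1 mM and 1% DMSO, across arabinose induction levels of 1E3 to 1E7 nM. Growth is read as OD600 after 10 h at 37 °C in triplicate biological replicates.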

E. coli TESEC Mtb Alr [2] = details: compound 0.1 mM
Description: as §1

E. coli TESEC Mtb Asd = details: compound 0.1 mM
Description: (§2)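 TESEC E. coli strains in which the native enzyme is deleted and replaced by arabinose-inducible Mtb Asd, DapB, CysH or TrpD, each grown in its selective medium. Strains were screened against the Prestwick library at 0.1 mM and 1% DMSO in 384-well format at low and high arabinose induction. Growth is read as OD600 after 10 h in triplicate.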

E. coli TESEC Mtb DapB = details: compound 0.1 mM
Description: as §2

E. coli TESEC Mtb Alr [3] = details: compound 0.1 mM; remark: listed apart in the source
Description: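 TESEC Mtb Alr E. coli (ΔaraC ΔtolC ΔentC Δalr ΔdadX, arabinose-inducible Mtb Alr) or the Alr+ wild-type control strain, grown in defined M9-fructose medium without D-alanine in 96-well plates with Prestwick library compounds at 0.1 mM and 1% DMSO. Low Alr induction is 0.1 µM arabinose and high induction is 10 mM arabinose.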

[4] = arabinose 1000 nM, raw OD600 reference: median of DMSO wells 0.294, cell-free background 0.041
[5] = arabinose 10000 nM, raw OD600 reference: median of DMSO wells 0.264, cell-free background 0.041
[6] = arabinose 100000 nM, raw OD600 reference: median of DMSO wells 0.201, cell-free background 0.041
[7] = arabinose 1000000 nM, raw OD600 reference: median of DMSO wells 0.193, cell-free background 0.041
[8] = arabinose 10000000 nM, raw OD600 reference: median of DMSO wells 0.146, cell-free background 0.041
[9] = arabinose induction (level): High, raw OD600 reference: median of DMSO wells 0.331, cell-free background 0.041
[10] = arabinose induction (level): Low, raw OD600 reference: median of DMSO wells 0.417, cell-free background 0.041
[11] = arabinose induction (level): High, raw OD600 reference: median of DMSO wells […], cell-free background 0.041
[12] = arabinose induction (level): Low, raw OD600 reference: median of DMSO wells 0.227, cell-free background 0.041
[13] = arabinose 100 nM, raw OD600 reference: median of DMSO wells 0.413, cell-free background 0.052
[14] = arabinose 10000000 nM, raw OD600 reference: median of DMSO wells […], cell-free background 0.052

SMILES | growth [1] | growth (E. coli TESEC Mtb Alr [2]; [4]) | growth (E. coli TESEC Mtb Alr [2]; [5]) | growth (E. coli TESEC Mtb Alr [2]; [6]) | growth (E. coli TESEC Mtb Alr [2]; [7]) | growth (E. coli TESEC Mtb Alr [2]; [8]) | growth (E. coli TESEC Mtb Asd; [9]) | growth (E. coli TESEC Mtb Asd; [10]) | growth (E. coli TESEC Mtb DapB; [11]) | growth (E. coli TESEC Mtb DapB; [12]) | growth (E. coli TESEC Mtb Alr [3]; [13]) | growth (E. coli TESEC Mtb Alr [3]; [14])
CC(=O)N[C@@H](CC(C)C)C(=O)O [N-Acetyl-L-leucine] | 0.243 ± 0.013 | 0.292 ± 0.016 | 0.259 ± 0.004 | 0.219 ± 0.0097 | 0.192 ± 0.0042 | 0.134 ± 0.0046 | 0.378 ± 0.077 | 0.476 ± 0.0098 | 0.206 ± 0.0033 | 0.205 ± 0.0021 | 0.41 ± 0.013 | 0.349 ± 0.0042
CC(C)(C)NC[C@@H](O)COc1cccc2c1CCCC2=O [(+) -Levobunolol hydrochloride] | 0.226 ± 0.012 | 0.291 ± 0.0069 | 0.267 ± 0.007 | 0.18 ± 0.0047 | 0.182 ± 0.0049 | 0.136 ± 0.003 | 0.459 ± 0.021 | 0.467 ± 0.022 | 0.205 ± 0.021 | 0.224 ± 0.017 | 0.412 ± 0.012 | 0.339 ± 0.013
O=C(O)c1cccnc1 [Niacin] | 0.28 ± 0.0091 | 0.346 ± 0.021 | 0.304 ± 0.0045 | 0.243 ± 0.0028 | 0.238 ± 0.0034 | 0.152 ± 0.0078 | 0.397 ± 0.019 | 0.461 ± 0.0099 | 0.211 ± 0.016 | 0.238 ± 0.0084 | 0.423 ± 0.028 | 0.431 ± 0.014
CN1CCCCC1CCN1c2ccccc2Sc2ccc([S+](C)[O-])cc21 (stereo unspecified) [Mesoridazine besylate] | 0.169 ± 0.0023 | 0.24 ± 0.012 | 0.266 ± 0.0092 | 0.225 ± 0.032 | 0.131 ± 0.0058 | 0.149 ± 0.005 | 0.204 ± 0.023 | 0.339 ± 0.091 | 0.191 ± 0.007 | 0.202 ± 0.027 | 0.403 ± 0.0065 | 0.3 ± 0.02
O=C(O)COC(=O)Cc1ccccc1Nc1c(Cl)cccc1Cl [Aceclofenac] | 0.154 ± 0.0035 | 0.205 ± 0.019 | 0.223 ± 0.015 | 0.12 ± 0.007 | 0.141 ± 0.0064 | 0.132 ± 0.012 | 0.205 ± 0.026 | 0.263 ± 0.011 | 0.156 ± 0.0075 | 0.176 ± 0.028 | 0.352 ± 0.034 | 0.244 ± 0.015
CC(=O)OCC(=O)NCCCOc1cccc(CN2CCCCC2)c1 [Roxatidine Acetate HCl] | 0.241 ± 0.013 | 0.302 ± 0.0074 | 0.265 ± 0.008 | 0.212 ± 0.024 | 0.186 ± 0.0084 | 0.139 ± 0.0026 | 0.29 ± 0.046 | 0.389 ± 0.023 | 0.185 ± 0.016 | 0.186 ± 0.0097 | 0.408 ± 0.0076 | 0.3569 ± 0.0035
CC(=O)OCC(=O)[C@@]12OC3(CCCC3)O[C@@H]1C[C@H]1[C@@H]3CCC4=CC(=O)C=C[C@]4(C)[C@@]3(F)[C@@H](O)C[C@@]12C [Amcinonide] | 0.185 ± 0.011 | 0.287 ± 0.066 | 0.272 ± 0.011 | 0.241 ± 0.059 | 0.242 ± 0.07 | 0.172 ± 0.011 | 0.451 ± 0.11 | 0.402 ± 0.067 | 0.222 ± 0.043 | 0.265 ± 0.025 | 0.4092 ± 0.0021 | 0.304 ± 0.0053
Cc1nccn1CC1CCc2c(c3ccccc3n2C)C1=O (stereo unspecified) [Ondansetron Hydrochloride] | 0.195 ± 0.004 | 0.272 ± 0.0034 | 0.252 ± 0.0038 | 0.246 ± 0.0034 | 0.304 ± 0.014 | 0.146 ± 0.0028 | 0.432 ± 0.06 | 0.191 ± 0.011 | 0.229 ± 0.013 | 0.183 ± 0.004 | 0.365 ± 0.013 | 0.384 ± 0.0066
CC(C)(C)NCC(O)c1cc(O)cc(O)c1 (stereo unspecified) [Terbutaline hemisulfate] | 0.251 ± 0.0065 | 0.301 ± 0.0057 | 0.265 ± 0.0072 | 0.238 ± 0.047 | 0.1766 ± 0.0011 | 0.163 ± 0.0049 | 0.293 ± 0.03 | 0.385 ± 0.042 | 0.226 ± 0.004 | 0.221 ± 0.013 | 0.402 ± 0.0092 | 0.354 ± 0.026
CCCCCN(C)CCC(O)(P(=O)(O)O)P(=O)(O)O [Ibandronate sodium] | 0.245 ± 0.0075 | 0.287 ± 0.01 | 0.25 ± 0.0058 | 0.196 ± 0.011 | 0.182 ± 0.0036 | 0.131 ± 0.0067 | 0.364 ± 0.022 | 0.448 ± 0.015 | 0.206 ± 0.0027 | 0.232 ± 0.035 | 0.422 ± 0.01 | 0.358 ± 0.014
CCN(CC)CCCC(C)Nc1ccnc2cc(Cl)ccc12 (stereo unspecified) [Chloroquine diphosphate] | 0.236 ± 0.0047 | 0.338 ± 0.0096 | 0.2486 ± 0.0011 | 0.235 ± 0.025 | 0.176 ± 0.0044 | 0.163 ± 0.0047 | 0.253 ± 0.047 | 0.246 ± 0.029 | 0.201 ± 0.026 | 0.226 ± 0.047 | 0.412 ± 0.014 | 0.328 ± 0.02
CCC(NC(C)C)C(O)c1ccc(O)c(O)c1 (stereo unspecified) [Isoetharine mesylate salt] | 0.196 ± 0.0071 | 0.303 ± 0.012 | 0.277 ± 0.005 | 0.188 ± 0.018 | 0.18 ± 0.0035 | 0.155 ± 0.0024 | 0.309 ± 0.11 | 0.37 ± 0.062 | 0.187 ± 0.0097 | 0.226 ± 0.031 | 0.401 ± 0.032 | 0.344 ± 0.019
NCCc1cc[nH]n1 [Betazole hydrochloride] | 0.25 ± 0.0071 | 0.254 ± 0.06 | 0.259 ± 0.014 | 0.2 ± 0.03 | 0.1943 ± 0.00064 | 0.14 ± 0.0021 | 0.279 ± 0.0079 | 0.379 ± 0.081 | 0.215 ± 0.021 | 0.254 ± 0.052 | 0.408 ± 0.013 | 0.305 ± 0.067
